About 750 (58%) of roughly 1,300 compounds were called active. Some of the results follow.

The inhibition is the change of the read-out against control, counted positive when it falls.

The assay deals with Sulfhydryl oxidase 1 (Homo sapiens) (UniProt O00391). The assay is described as follows: QSOX1 enzyme inhibitors, primary screen, biochemical, ROS-Glo H2O2 luminescence, HTS (AID 1347418). The note with it: recombinant QSOX1, ROS-Glo H2O2 luminescence; at 12.5 µM; stronger effect = higher value; active = any value above zero.
Chain of Sulfhydryl oxidase 1 (Homo sapiens) (O00391 whole entry, looked up): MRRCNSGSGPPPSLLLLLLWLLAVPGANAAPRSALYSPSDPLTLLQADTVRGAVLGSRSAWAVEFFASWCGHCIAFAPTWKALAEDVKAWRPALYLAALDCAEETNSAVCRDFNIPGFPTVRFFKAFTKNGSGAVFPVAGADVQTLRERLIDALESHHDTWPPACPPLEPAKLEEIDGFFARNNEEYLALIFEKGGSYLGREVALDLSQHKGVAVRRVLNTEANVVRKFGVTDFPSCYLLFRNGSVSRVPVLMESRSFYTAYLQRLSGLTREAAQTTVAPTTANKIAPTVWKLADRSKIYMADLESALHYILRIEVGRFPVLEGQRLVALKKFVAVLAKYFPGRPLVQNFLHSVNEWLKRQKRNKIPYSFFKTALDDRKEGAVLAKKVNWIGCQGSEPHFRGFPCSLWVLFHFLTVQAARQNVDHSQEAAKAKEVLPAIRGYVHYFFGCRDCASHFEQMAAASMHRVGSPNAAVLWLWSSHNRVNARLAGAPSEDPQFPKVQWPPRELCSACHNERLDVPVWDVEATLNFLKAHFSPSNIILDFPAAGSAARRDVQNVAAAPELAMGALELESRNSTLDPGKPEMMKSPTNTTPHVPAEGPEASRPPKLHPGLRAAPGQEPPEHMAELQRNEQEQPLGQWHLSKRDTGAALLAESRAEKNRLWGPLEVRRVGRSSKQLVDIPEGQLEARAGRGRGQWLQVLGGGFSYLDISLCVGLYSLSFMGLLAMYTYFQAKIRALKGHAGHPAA
In the case of `NCCCS(=O)(=O)O`, the inhibition is 4.4% (active). In the case of `NCCNS(=O)(=O)c1cccc2c(Cl)cccc12`, the inhibition is 0.1% (active). Next, `O=C1N(c2ccccc2)c2ccccc2C1(Cc1ccncc1)Cc1ccncc1`: -3.5% (inactive); `COc1ccc2c(c1)c(CC(=O)O)c(C)n2Cc1ccc(Cl)cc1`: -5.1% (inactive). The same measure for `CNC(=O)Oc1ccc2c(c1)[C@]1(C)CCN(C)[C@@H]1N2C`: 2.6% (active). On to `Cc1cccc(C(=O)NCN2CCN(c3ccccc3C#N)CC2)c1`, for which the inhibition was -1.8% (inactive). Regarding `CCCCCC(O)CCCC(=O)O` (stereo not drawn), the inhibition was 1.1% (active).

On to `COC(=O)[C@H]1[C@H]2C[C@@H]3c4[nH]c5cc(OC)ccc5c4CCN3C[C@H]2C[C@@H](OC(=O)c2cc(OC)c(OC)c(OC)c2)[C@@H]1OC`, for which the inhibition was 11.6% (active). For the compound `COc1cc2nc(N(C)CCCNC(=O)C3CCCO3)nc(N)c2cc1OC` (stereo not drawn), the inhibition is 1.1% (active). Next, `CCO/C([O-])=N/c1c[n+](N2CCOCC2)no1`: -1.5% (inactive); `CN(C)C(=O)C(CCN1CCC(O)(c2ccc(Cl)cc2)CC1)(c1ccccc1)c1ccccc1`: -0.9% (inactive); `CN(C)CCN(Cc1cccs1)c1ccccn1`: 7% (active). The same measure for `CC(C)NCC(O)COc1ccc(CC(N)=O)cc1` (stereo not drawn): -2% (inactive); for `CCCCS(=N)(=O)CCC(N)C(=O)O` (stereo not drawn): 5.6% (active); for `N=C(N)N1CCc2ccccc2C1`: -3.7% (inactive). `N=c1nc(N2CCCCC2)cc(N)n1O`: the inhibition is 1% (active). Next, `NNc1nncc2ccccc12`: 26.1% (active). The same measure for `COc1cc(C(O)CO)ccc1O` (stereo not drawn): 4.8% (active); for `CC(N)(C(=O)O)c1ccc(C(=O)O)cc1` (stereo not drawn): -3.7% (inactive); for `CCCC(CCC)C(=O)O`: -0.3% (inactive). The same measure for `COC1=C(OC)C(=O)c2ccccc2C1=O`: 6.2% (active); for `Cc1cc(O)c2c(c1)C(=O)c1cc(O)cc(O)c1C2=O`: 10.6% (active); for `C=C/C(C)=C/[C@@]1(C)SC(=O)C(C)=C1O`: -4.2% (inactive).

Consider `CC(C)(C)NCC(O)COc1cccc2[nH]c(=O)[nH]c12` (stereo not drawn), for which the inhibition was 0.2% (active).

For `Brc1c(Br)c(Br)c2[nH]cnc2c1Br`, the inhibition is 3.9% (active).

With `Cn1c(=O)[nH]c2ncn(C)c2c1=O`, the inhibition was 3% (active). Consider `N[C@@H](COP(=O)(O)O)C(=O)O`, for which the inhibition is -1.4% (inactive). As for `Cc1nc(N=Nc2ccc(C(=O)O)cc2)c(COP(=O)(O)O)c(C=O)c1O`, the inhibition was 0.9% (active).

Consider `CC(=O)O[C@H]1C(=O)[C@@]2(C)C([C@H](OC(=O)c3ccccc3)[C@]3(O)C[C@H](OC(=O)[C@H](O)[C@@H](NC(=O)c4ccccc4)c4ccccc4)C(C)=C1C3(C)C)[C@]1(OC(C)=O)CO[C@@H]1C[C@@H]2O` (stereo partly drawn), for which the inhibition is 1.7% (active). `Nc1ncnc2n[nH]c(Nc3ccc(F)cc3)c12`: the inhibition was 19.7% (active). The same measure for `CCCCCCC/C=C\CCCCCCCCC(=O)O`: -3.4% (inactive); for `CCCn1cnc2c1c(=O)n(CCCCC(C)=O)c(=O)n2C`: 2.6% (active); for `NC1(C(=O)O)CCCCC1`: -3.9% (inactive).

For the origin of these results see PubChem BioAssay AID1347418 (Sanford-Burnham Center for Chemical Genomics, 2020).
